The full list was thinned out, with hits kept by preference.
Lassa entry inh: blocks Lassa virus binding to or entry into cells; Lassa virus pseudotype entry inhibition, cell reporter; Potency, µM (series often up to 37.9 µM), usual class: inhibitors; 300,000 tested, 1.2% active; calls by dose curve; tested in HEK293 cells; also: nearly all actives have a fitted effect of over 50% in size
Marburg entry inh: inhibitors of Marburg virus binding or cell entry; Marburg virus pseudotyped entry inhibition, cell reporter; AID 540276; Potency, µM (highest dose often 37.8 µM), most hits filed as inhibitors; 300,000 tested, 1.8% active; calls by dose curve; tested in HEK293 cells
CHX counter: affects cycloheximide protein synthesis inhibition readout, counter-screen; max response, %; 300,000 tested, 12% active; AID 2314; cell reporter, cycloheximide protein synthesis inhibition counterscreen; in the data active = max response mostly above about 13%, no sharp cut-off; inactive = mostly below about 14%; also: read at 38.3 µM for the half of the compounds with a filed dose
AMA1 RON2 block: disrupts binding of P. falciparum AMA1 to RON2; AlphaScreen AMA1-biotinylated RON2 peptide binding; Potency, µM (top dose mostly 58.2 µM), most hits filed as inhibitors; 360,000 tested, 0.2% active; AID 720542; active = well fitted inhibition curve with a large enough effect; inconclusive = small, poorly fitted or top-dose-only effect; inactive = no such curve, though single readings can be large or run the other way; also: nearly all actives have a fitted effect of over 45% in size
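AMA1 (3D7) with his tag at 25 nM final met compounds first, then biotinylated RON2 peptide at 25 nM; detection used donor plus acceptor beads, 10 µg/mL apiece, read by AlphaScreen after 30 min at room temperature.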
Shiga toxin inh: inhibitors of Shiga toxin in Vero cells; 290,000 tested, 9.2% active; AID 2315; Vero cells, Shiga toxin protein synthesis inhibition reporter; inhibition, % at 38.7 µM; in the data active = inhibition mostly above about 28%, no sharp cut-off; inactive = mostly below about 43%
Hits are given with their value; i = inactive; ? = inconclusive; nt = not tested or not shown; [ ] = another dose, or the depositor's remark.

SMILES | Lassa entry inh | Marburg entry inh | CHX counter | AMA1 RON2 block | Shiga toxin inh
O=S(=O)(Nc1ccc2nc(C(F)(F)F)[nH]c2c1)c1ccccc1 | ? | i | i | i | i
COc1ccc(NC(=O)c2oc3ccccc3c2NC(=O)c2ccco2)cc1 | i | ? | 47 | i | 35
CCS(=O)(=O)N1Cc2ccccc2CC1C(=O)Nc1ncc(C)s1 (stereo unspecified) | i | i | 40 | i | 108
COc1cccc2cc(-c3csc(NC(=O)CCC(=O)NCCCN4CCC(C)CC4)n3)c(=O)oc12 | ? | ? | 28.4 | i | 72.9
O=C(O)c1ccc(NC(=O)c2ccc(COc3ccccc3)o2)cc1 | nt | nt | i | i | i
Cc1ccc(CNC(=O)c2ccc(-n3cccc3)cc2)cc1 | i | ? | i | i | i
O=C(NCc1ccco1)Nc1ccccc1Cl | i | i | 18.3 | i | 73.9
CN(C)C(=O)Oc1ccc(-c2nnco2)cc1 | nt | nt | i | i | i
Cc1cc(C)cc(C(=O)NCCCc2ccccc2)c1 | i | i | i | i | i
O=C(Nc1ccccc1C(=O)NC(Cc1ccccc1)C(=O)O)c1ccco1 (stereo unspecified) | nt | nt | i | i | i
COc1cc(NC(=O)/C=C/c2ccccc2)c(C(=O)O)cc1OC | nt | nt | i | i | i
CCOC(=O)N1CCN(C(=O)C2CCCN(c3nc4ccc(OCC)cc4s3)C2)CC1 (stereo unspecified) | nt | nt | i | i | 29.9
C(=N\Nc1nc2ccccc2[nH]1)/c1ccccn1 | nt | nt | i | i | i
Cc1ccc(-c2cn3nc(-c4ccccc4)c(-c4ccccc4)nc3n2)cc1 | ? | ? | 16 | i | i
Cc1ccc2c(c1)C(c1ccncc1)=NNC(c1ccc(C(C)C)cc1)=N2 | nt | i | i | nt | 32
CCCCCOc1ccc(C(=O)CCC(=O)N2CCCC2)cc1 | ? | i | 22 | i | 51
O=C(NN=C1CCN(Cc2ccccc2)CC1)c1cc2ccccc2cc1O | i | i | i | i | i
O=C(Nc1ccccc1)OCc1cncs1 | i | ? | i | i | 32.1
Nc1nonc1C(=O)NCCNC(=O)c1ccc(Cl)c(Cl)c1 | ? | i | i | i | i
COc1ccc(S(=O)(=O)Nc2ccc3c(c2)C(=O)N([C@H](C)CO)C[C@H](C)[C@@H](CN(C)C(=O)NC2CCCCC2)O3)cc1 | nt | nt | nt | i | nt
O=C(Nc1ccc(Br)c2ccccc12)c1ccc2ccccc2c1O | nt | nt | 22 | i | 44
O=C(Cn1ncc(Cl)c(Cl)c1=O)c1ccc(Cl)cc1 | ? | 2.9µM | 21 | i | 32
C=CCN(c1ccc(C(=O)Nc2ccc(C)c(C)c2)cc1)S(C)(=O)=O | i | ? | 19.1 | i | i
O=C(OCCC12CC3CC(CC(C3)C1)C2)c1ccc(NCc2cc(O)ccc2O)cc1 | 1.3µM | 1.8µM | nt | ? | nt
CCc1ccc(NC(=O)Nc2ccsc2C(=O)OC)cc1 | nt | nt | 36.1 | i | 42.1
SMILES | Lassa entry inh | Marburg entry inh | CHX counter | AMA1 RON2 block | Shiga toxin inh
COc1cccc(NC(=O)C2C3CCC4C(CCC32)C4(Cl)Cl)c1 (stereo unspecified) | i | i | 14.8 | i | i
C=C(C)[C@@H]1CC2=C(OC)C(CC=C(C)C)(CC=C(C)C)C(=O)C(C(=O)c3ccccc3)=C2O1 | nt | i | nt | nt | nt
CSCC[C@H](NC(=O)[C@H](CC(C)C)NC(=O)CNC(=O)[C@H](Cc1ccc(O)cc1)NC(=O)[C@H](Cc1ccccc1)NC(=O)[C@H](CCCCN)NC(=O)[C@H](CC(N)=O)NC(=O)[C@@H]1CCCN1C(=O)[C@H](CC(=O)O)NC(=O)[C@H](C)NC(=O)[C@@H]1CCC(=O)N1)C(N)=O | nt | nt | i | nt | i
COc1ccc(NC(=O)CSc2oc(-c3cccs3)nc2S(=O)(=O)c2ccccc2)c(OC)c1 | i | i | nt | nt | nt
CCCC1c2ccc(C)n2CCN1C(=O)Nc1ccccc1Cl (stereo unspecified) | i | i | 26 | i | 74
CC(C)(C)[C@]1(O)C[C@@H]2OC(=O)CC23C(=O)O[C@@H]2OC(=O)[C@H](O)C231 (stereo partly specified) | nt | nt | i | nt | i
COc1ccc(-c2noc(-c3ccccc3C(=O)Nc3cccc(OC)c3)n2)cc1 | i | ? | i | i | i
C(=C/c1ccnc2nc(SC/C=C/c3ccccc3)nn12)/c1ccccc1 | ? | i | i | i | i
CC(C)(C)C(=O)Cn1c(=O)n(CCCCCC(=O)NCc2ccc3c(c2)OCO3)c(=O)c2sccc21 | i | i | nt | nt | nt
O=C(NCCN1CCC(n2c(=O)[nH]c3ccccc32)CC1)c1cccs1 | nt | nt | nt | i | nt
COc1cc2c(cc1OC)C(C)N(C(=O)c1ccc(Cl)c(S(=O)(=O)N3CCCCC3)c1)CC2 (stereo unspecified) | nt | nt | i | i | i
NC(=S)N/N=C/c1ccc(-c2ccc(Cl)c(Cl)c2)o1 | i | i | 20 | i | i
CC(C)(C)NC(=O)c1sccc1C(=O)O | i | ? | 22 | i | 51
CCc1c(C)nc(SCC(=O)Nc2ccc(Br)cc2)[nH]c1=O | nt | nt | i | i | i
CCOC(=O)c1c(C)nc(-c2ccccc2)nc1NC(=O)CC | i | ? | 24 | i | 70
O=C(NCc1ccccn1)Nc1ccc(F)cc1F | nt | nt | i | i | i
Cc1nc(-c2ccc(NC(=O)c3ccc(Br)o3)cc2)cs1 | ? | ? | 56 | i | 114
Cc1c(C)n(Cc2ccccc2)c2ncnc(Cl)c12 | nt | nt | i | i | i
CC(C)c1ccc(NC(=O)c2cc3c(=O)oc4ccccc4c3s2)cc1 | i | ? | nt | nt | nt
O=C(Nc1ccc(Cl)cc1Cl)c1ccc2c(=O)n3c(nc2c1)CCC3 | ? | ? | nt | i | nt
CCOc1ccc(NC(=O)c2ccccc2O)cc1 | ? | ? | 12 | i | i
COc1cc(NC2c3ccccc3C(=O)N2c2cc(C)ccn2)cc(OC)c1OC (stereo unspecified) | nt | nt | 23 | i | 58
CC(C)OCCCNC(=O)c1cc(S(=O)(=O)N2CCc3ccccc32)cn1C | nt | nt | i | i | i
CCN1CCN(c2ccc(NC(=O)c3cccc(N4CCCC4=O)c3)cc2)CC1 | i | i | 25 | i | i
O=C(CN1CCN(C(=O)c2cncn2-c2ccccc2)CC1)Nc1ccccc1Cl | i | i | nt | i[11.6 µM] | nt
SMILES | Lassa entry inh | Marburg entry inh | CHX counter | AMA1 RON2 block | Shiga toxin inh
O=C(CCCCn1c(=O)c2ccccc2n(Cc2cccc(F)c2)c1=O)NCc1ccc2c(c1)OCO2 | i | ? | nt | nt | nt
O=C(CCCc1nc2ccccc2s1)N1CCN(S(=O)(=O)c2cccs2)CC1 | ? | 10µM | i | i | i
O=C(c1cc2cc(Br)ccc2o1)N1CCCC1 | i | i | 39 | i | 61
CCc1ccc(NC(=O)CCS(=O)(=O)c2ccc3c(c2)CCN3C(C)=O)cc1 | i | i | i | i | i
N#Cc1nc(COc2ccccc2Cl)oc1NCc1cccnc1 | i | i | i | i | 38.1
CC(=O)c1ccc(NC(=O)C2CC(=O)N(Cc3ccccc3)C2)cc1 (stereo unspecified) | i | i | 29 | i | 101
Cc1ccc(NC(=S)Nc2ccc(S(=O)(=O)N3CCOCC3)cc2)cc1S(=O)(=O)N1CCOCC1 | 11µM | i | i | i | i
CN(C)c1ccc(/C=N/NC(=O)CNC(=O)c2ccncc2)cc1 | nt | nt | i | i | i
N=C1SC(c2ccccc2)C(=O)N1c1ncc(Cc2ccccc2)s1 (stereo unspecified) | ? | ? | 18 | i[11.6 µM] | 56
O=C(C=Cc1ccco1)N1CCOCC1 | i | i | nt | i | nt
O=C(c1ccc2c(=O)n3c(nc2c1)CCCCC3)N1CCN(C(c2ccccc2)c2ccccc2)CC1 | 16µM | ? | i | i | i
Cc1cnc(C(=O)OCc2nc3ccccc3o2)cn1 | nt | nt | nt | i | nt
O=C(Nc1cccnc1)c1ccccc1-c1nc(-c2ccccc2F)no1 | i | ? | i | i | i
O=C(NC(=S)Nc1ccc(N2CCCCC2)cc1)c1cccs1 | ? | ? | 52 | ? | 79
O=C(NNC(=O)c1ccccc1[N+](=O)[O-])c1ccccc1[N+](=O)[O-] | i | i | i | i | i
CCOC(=O)/C(C#N)=C/C=C1/C=CC=CN1C | i | ? | 27 | i | i
O=C(OCCN1CCOCC1)c1cccc(F)c1 | ? | i | i | i | i
O=C(c1ccc(F)cc1)C1CCN(Cc2ccccc2)CC1 | nt | nt | nt | i | nt

Assay outcomes (PubChem BioAssay)
